Laboratory results: PubChem BioAssay AID720576 (National Center for Advancing Translational Sciences (NCATS), 2013)
The other results are listed elsewhere or left out. Entries that show only a call come without a potency. Inconclusive results are not listed. Activity calls are given as the source filed them. Calls follow the shape of the dose curve; as a rule, active = well fitted inhibition curve with a large enough effect; inconclusive = small, poorly fitted or top-dose-only effect; inactive = no such curve, though single readings can be large or run the other way.

Experiment: qHTS Assay for Inhibitors of Hepatitis C Virus (HCV): Cytotoxicity Counterscreen for Cherry-picked Compounds
Text: Hepatitis C virus (HCV) infects about 200 million people in the world. Many infected people progress to chronic liver disease including cirrhosis with a risk of developing liver cancer. To date, there is no effective vaccine for hepatitis C. Current therapy based on interferon is only effective in about half of the patients and is associated with significant adverse effects. The fraction of people with HCV who can complete a successful treatment is estimated to be no more than 10 percent. Recent development of direct-acting antivirals against HCV, such as protease and polymerase inhibitors, is promising but still requires combination with peginterferon and ribavirin for maximal efficacy. In addition, these agents are associated with high rate of resistance and many have significant side effects. Due to the lack of a culture system for infectious HCV, the search for new HCV drugs has been greatly hampered. […] High-throughput screening (HTS) with an infectious HCV system would cover the complete spectrum of potentially druggable targets in all stages of HCV lifecycle, and would have more biological relevance than other cell-based assays. […]
Cells were plated in a 1536-wel tissue culture grade plates at a final concentration of 1,000 cells/well (3 uL volume). […] The luminescence signal was read for 15 sec using the PerkinElmer ViewLux plate reader.
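Also: 44 h compound exposure; nearly all actives have a fitted effect of over 55% in size.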

Structure (SMILES) | Potency
CC1=CC(=Cc2sc3ccccc3[n+]2C)C=C(C)O1 | 7.05 µM (active)
CC[N+]1(C)CCCC(OC(=O)C(O)(c2ccccc2)c2ccccc2)C1 (configuration not stated) | inactive
